In PubChem BioAssay:
Calls of active or inactive are those of the source. Unless noted, the rule behind the calls is not given here.

Legend:
[1] = compounds binding Alexa647 anti-His antibody – biochemical, small-molecule microarray, 635 nm fluorescence, artefact control for SMM control protein annotation, primary screen (AID 1128); details: higher = more signal;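 note: score merges feature fluorescence with signal-to-noise for each printed compound spot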
[2] = tested on: Human papillomavirus type 1a E7 protein (residues 1-88); experiment: HPV1a E7 small-molecule binders, primary screen, biochemical, small-molecule microarray, residues 1-88, 635 nm (AID 1129); details: small-molecule microarray binding, fluorescence 635 nm; higher = more signal
[3] = target: Focal adhesion kinase 1 (Homo sapiens) (UniProt Q05397); experiment: PTK2 protein binding on printed compound slides – biochemical, small-molecule microarray, 635/667 nm fluorescence, BSA, DTT, primary screen (AID 1130); details: 635 nm fluorescence, higher = more signal;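 note: composite of spot emission at 667 nm and signal to noise over triplicate slides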
[4] = tested on: Fibrinogen (Alexa647-labelled); experiment: Alexa647-fibrinogen binding to printed small molecules – biochemical, small-molecule microarray, 635/667 nm fluorescence, artefact control for SMM control-protein annotation, profiling panel (AID 1131); details: fibrinogen-A647 binding fluorescence, higher = more signal;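 note: z-score merges 667 nm fluorescence with per-spot signal-to-noise over triplicate slides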
[5] = target: Follistatin (Homo sapiens) (UniProt P19883); experiment: FST protein binding to printed compounds – biochemical, small-molecule microarray, 635/667 nm fluorescence, primary screen (AID 1132); details: 635 nm fluorescence, higher = more signal
[6] = target: Fibroblast growth factor 2 (Homo sapiens) (UniProt P09038); experiment: basic fibroblast growth factor binding to printed compounds – biochemical, small-molecule microarray, 635/667 nm fluorescence, primary screen (AID 1133); details: FGF2, fluorescence 635/667, higher = more signal
[7] = JC-1 mitochondrial potential readout, lung cancer cells – cell-based, A549, JC-1 fluorescence, basal, 24 h, 100 nL, profiling panel (AID 1138); details: higher = more signal;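 note: A549 lung adenocarcinoma cells under basal conditions with no added stimulus; test concentration not given here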
Lefty1 = Lefty1 protein binding to printed compounds – biochemical, small-molecule microarray, 635/667 nm fluorescence, primary screen (AID 1139); details: fluorescence 635/667, higher = more signal
[8] = tested on: wheat germ agglutinin (Triticum aestivum), Alexa647-labelled; experiment: Alexa647-WGA lectin binding to printed small molecules – biochemical, small-molecule microarray, 635/667 nm fluorescence, artefact control for SMM control-protein annotation, profiling panel (AID 1140); details: WGA-A647 binding, 635 nm fluorescence, higher = more signal;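 note: score merges 667 nm feature emission with signal to noise over triplicate slides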
[9] = target: Luciferin 4-monooxygenase (Photinus pyralis) (UniProt P08659); experiment: inhibition of purified Photinus pyralis luciferase – biochemical, luminescence, purified enzyme, 2006 set, primary screen (AID 1141); details: purified firefly luciferase, SteadyGlo luminescence, 30 min; higher = more signal, called active from +8 up or from −8 down;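 note: cell-free assay with purified firefly luciferase at 100 ng per well in PBS; test concentration not given here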
[10] = tested on: Wnt5a (protein binding on small-molecule microarray); experiment: small molecules binding Wnt5a protein – biophysical, small-molecule microarray, 635/667 nm fluorescence, primary screen (AID 1142); details: 635 nm fluorescence, higher = more signal;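 note: fluorescence read at 667 nm with signal to noise per printed feature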
[11] = ATP-based viability of Huh7 replicon cells – cell-based, CellTiter-Glo luminescence, basal, 48 h, cytotoxicity control for HCV replication inhibitor project, primary screen (AID 1143); details: higher = more signal, called active from +8 up or from −8 down;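 note: Huh7 hepatoma cells carrying a hepatitis C replication reporter with no stimulus; test concentration not given here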
[12] = Pseudomonas biofilm growth suppression – PAO1 strain, BacTiter-Glo luminescence, LB-PBS, primary screen (AID 1144); details: P. aeruginosa PAO1 biofilm, 12 h, higher = more signal
[13] = basal CRE-LacZ reporter activity in PC12 – cell-based, unstimulated, primary screen (AID 1145); details: no forskolin, luminescence, 4.5 h, higher = more signal, called active from +8 up or from −8 down
[14] = forskolin-driven CRE-LacZ activity in PC12 – cell-based, CRE-LacZ reporter, forskolin-stimulated, primary screen (AID 1146); details: luminescence, 4.5 h, higher = more signal, called active from +8 up or from −8 down;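 note: PC12 cells with 6xCRE LacZ reporter stimulated by forskolin 10 µM; beta-galactosidase reporter signal reflecting CREB driven transcription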
[15] = target: Streptavidin (Streptomyces avidinii) (UniProt P22629); experiment: compounds binding control protein streptavidin – biophysical, small-molecule microarray, 635/667 nm fluorescence, artefact control for SMM compound annotation, primary screen (AID 1147); details: higher = more signal;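 note: signal reflects streptavidin binding to arrayed compounds as a control protein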
[16] = probe aInhba binding on compound microarray – biochemical, small-molecule microarray, 635/667 nm fluorescence, primary screen (AID 1148); details: higher = more signal;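 note: score merges 667nm spot fluorescence with signal-to-noise for antibody binding to printed compounds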
Torsin-1A (Homo sapiens) [17] = target: Torsin-1A (Homo sapiens) (UniProt O14656); experiment: TOR1A wild-type binding on microarray – cell lysate, small-molecule microarray, lysate, 635/667 nm, primary screen (AID 1149); details: COS7 hTOR1A-WT lysate, 635 nm fluorescence, higher = more signal
Torsin-1A (Homo sapiens) [18] = target: Torsin-1A (Homo sapiens) (UniProt O14656); experiment: torsin A mutant lysate binding on microarrays – cell lysate, small-molecule microarray, COS7 lysate, 635/667 nm fluorescence, primary screen (AID 1150); details: COS7 hTOR1A mutant lysate, 635 nm fluorescence, higher = more signal;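 note: score pools 667 nm emission and signal to noise measuring lysate protein binding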
[19] = tested on: Sonic hedgehog protein (Shh); experiment: Sonic hedgehog microarray binding compounds – biochemical, small-molecule microarray, 635/667 nm fluorescence, primary screen (AID 1151); details: 635 nm fluorescence, higher = more signal;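 note: Shh protein binding to compounds spotted on small-molecule microarray slides; score combines spot fluorescence intensity with signal-to-noise across triplicate slides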

Chain of Torsin-1A (Homo sapiens) (O14656 whole entry, looked up): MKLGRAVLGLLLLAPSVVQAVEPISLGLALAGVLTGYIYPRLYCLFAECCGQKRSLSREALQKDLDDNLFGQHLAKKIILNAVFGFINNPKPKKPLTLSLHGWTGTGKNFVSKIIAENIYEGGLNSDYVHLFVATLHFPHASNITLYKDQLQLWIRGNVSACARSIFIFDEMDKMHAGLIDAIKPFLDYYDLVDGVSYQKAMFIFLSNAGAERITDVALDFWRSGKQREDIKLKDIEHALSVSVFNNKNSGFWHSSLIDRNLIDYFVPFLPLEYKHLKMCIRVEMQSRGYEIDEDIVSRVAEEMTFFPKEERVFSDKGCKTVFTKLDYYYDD
Chain of Focal adhesion kinase 1 (Homo sapiens) (Q05397 whole entry, looked up): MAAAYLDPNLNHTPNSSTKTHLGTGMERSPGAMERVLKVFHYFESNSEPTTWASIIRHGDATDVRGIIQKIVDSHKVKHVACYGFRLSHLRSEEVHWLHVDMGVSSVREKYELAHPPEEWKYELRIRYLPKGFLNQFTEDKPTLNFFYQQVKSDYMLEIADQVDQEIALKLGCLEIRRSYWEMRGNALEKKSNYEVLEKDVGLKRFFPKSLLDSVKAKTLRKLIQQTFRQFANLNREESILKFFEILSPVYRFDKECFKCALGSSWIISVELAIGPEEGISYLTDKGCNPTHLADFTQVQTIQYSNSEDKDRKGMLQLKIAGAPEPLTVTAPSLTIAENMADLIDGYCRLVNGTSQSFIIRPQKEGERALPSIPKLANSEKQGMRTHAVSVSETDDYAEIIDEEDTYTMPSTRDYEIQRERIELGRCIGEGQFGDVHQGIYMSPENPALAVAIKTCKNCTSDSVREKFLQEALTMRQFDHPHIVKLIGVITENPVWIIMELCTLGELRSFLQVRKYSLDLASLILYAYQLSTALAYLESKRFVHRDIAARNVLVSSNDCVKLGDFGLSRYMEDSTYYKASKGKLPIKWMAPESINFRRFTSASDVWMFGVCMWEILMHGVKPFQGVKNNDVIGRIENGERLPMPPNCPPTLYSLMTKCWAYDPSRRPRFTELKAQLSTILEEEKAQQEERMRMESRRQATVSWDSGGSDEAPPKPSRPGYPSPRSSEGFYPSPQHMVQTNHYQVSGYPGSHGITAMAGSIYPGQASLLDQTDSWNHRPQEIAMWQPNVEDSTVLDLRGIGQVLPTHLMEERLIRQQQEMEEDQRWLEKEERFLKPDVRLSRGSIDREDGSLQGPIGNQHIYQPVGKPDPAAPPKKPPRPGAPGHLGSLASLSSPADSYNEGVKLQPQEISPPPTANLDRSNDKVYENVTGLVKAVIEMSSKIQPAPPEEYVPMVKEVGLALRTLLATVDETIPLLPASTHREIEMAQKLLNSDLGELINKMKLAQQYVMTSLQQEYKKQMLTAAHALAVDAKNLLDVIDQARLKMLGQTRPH
Chain of Streptavidin (Streptomyces avidinii) (P22629 whole entry, looked up): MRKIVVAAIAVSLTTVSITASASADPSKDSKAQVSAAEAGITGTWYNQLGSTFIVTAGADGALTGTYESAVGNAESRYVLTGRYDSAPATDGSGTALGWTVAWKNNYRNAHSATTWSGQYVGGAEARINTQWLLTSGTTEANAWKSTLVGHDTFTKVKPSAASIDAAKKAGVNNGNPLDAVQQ
Chain of Luciferin 4-monooxygenase (Photinus pyralis) (P08659 whole entry, looked up): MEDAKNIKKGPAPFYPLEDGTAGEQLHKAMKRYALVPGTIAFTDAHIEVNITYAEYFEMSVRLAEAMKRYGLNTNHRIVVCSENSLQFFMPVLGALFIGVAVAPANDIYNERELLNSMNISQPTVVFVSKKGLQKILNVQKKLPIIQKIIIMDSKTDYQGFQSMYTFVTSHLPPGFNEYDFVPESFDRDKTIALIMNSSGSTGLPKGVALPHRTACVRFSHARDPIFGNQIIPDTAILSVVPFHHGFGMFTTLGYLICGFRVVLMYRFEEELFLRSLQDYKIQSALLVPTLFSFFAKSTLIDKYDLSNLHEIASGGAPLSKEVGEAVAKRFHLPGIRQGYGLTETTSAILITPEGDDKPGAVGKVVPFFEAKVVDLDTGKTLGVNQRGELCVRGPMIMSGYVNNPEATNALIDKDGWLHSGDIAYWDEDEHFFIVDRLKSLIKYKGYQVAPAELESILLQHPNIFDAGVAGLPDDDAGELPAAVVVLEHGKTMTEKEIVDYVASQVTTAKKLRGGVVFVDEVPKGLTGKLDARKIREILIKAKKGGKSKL
Chain of Follistatin (Homo sapiens) (P19883 whole entry, looked up): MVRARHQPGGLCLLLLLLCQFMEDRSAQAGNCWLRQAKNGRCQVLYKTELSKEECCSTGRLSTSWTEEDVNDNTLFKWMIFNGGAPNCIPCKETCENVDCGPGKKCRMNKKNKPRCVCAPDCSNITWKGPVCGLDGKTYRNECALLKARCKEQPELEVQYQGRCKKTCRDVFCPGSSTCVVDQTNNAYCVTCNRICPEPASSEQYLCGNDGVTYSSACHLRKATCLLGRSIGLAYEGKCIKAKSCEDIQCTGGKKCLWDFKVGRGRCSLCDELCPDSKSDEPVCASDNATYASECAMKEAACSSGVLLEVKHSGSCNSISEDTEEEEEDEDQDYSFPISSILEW
Chain of Fibroblast growth factor 2 (Homo sapiens) (P09038 whole entry, looked up): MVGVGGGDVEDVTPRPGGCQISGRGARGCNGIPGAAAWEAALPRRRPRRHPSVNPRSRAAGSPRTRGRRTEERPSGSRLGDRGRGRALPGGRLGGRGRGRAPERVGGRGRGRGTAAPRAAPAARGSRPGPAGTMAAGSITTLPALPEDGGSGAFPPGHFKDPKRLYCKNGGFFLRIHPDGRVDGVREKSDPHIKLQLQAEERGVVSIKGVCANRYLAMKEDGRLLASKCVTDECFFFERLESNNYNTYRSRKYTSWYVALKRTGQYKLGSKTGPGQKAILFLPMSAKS

Row | SMILES | composite z-score [1] | composite z-score [2] | composite z-score [3] | composite z-score [4] | composite z-score [5] | composite z-score [6] | z-score [7] | composite z-score (Lefty1) | composite z-score [8] | z-score [9] | composite z-score [10] | z-score [11] | z-score [12] | z-score [13] | z-score [14] | composite z-score [15] | composite z-score [16] | composite z-score (Torsin-1A (Homo sapiens) [17]) | composite z-score (Torsin-1A (Homo sapiens) [18]) | composite z-score [19]
1 | O=C(O)[C@H]1C[C@H]2C(=O)NCC(=O)N2[C@H]1c1ccc(O)cc1 | 2.65 | -0.722 | 0.0888 | -0.908 | 1.32 | 1.05 | 1.97 | 0.368 | -0.0842 | -1.54 (inactive) | -0.0071 | -0.283 (inactive) | -0.642 (inactive) | -0.13 (inactive) | -0.108 (inactive) | -0.54 | -0.168 | 0.562 | -0.0135 | 0.751
2 | [N-]=[N+]=NCc1ccccc1C[C@@]1(C(=O)N2CCOCC2)N=C(c2ccc(OCCCO)cc2)O[C@@H]1c1ccccc1CN=[N+]=[N-] | 3.09 | 1.25 | 0.829 | 0.978 | 1.05 | 0.684 | 0.74 | 0.365 | 1.3 | -0.832 (inactive) | 1.44 | -3.44 (inactive) | -1.02 (inactive) | 1.7 (inactive) | -0.0755 (inactive) | 1.56 | 0.985 | 0.375 | 0.193 | 0.704
3 | [N-]=[N+]=NCc1ccccc1C[C@@]1(C(=O)NCC(O)CO)N=C(c2ccc(OCCCO)cc2)O[C@@H]1c1ccccc1CN=[N+]=[N-] (stereo not given in full) | -0.0645 | 1.23 | 0.919 | 0.971 | 1.28 | 1.6 | 0.16 | -0.83 | 0.91 | 0.782 (inactive) | 0.604 | -1.84 (inactive) | -0.376 (inactive) | -0.435 (inactive) | -0.554 (inactive) | 1.43 | 0.533 | 0.441 | 1.39 | -0.393
4 | CCOC(=O)[C@H]1C/C=C/C[C@H](C(=O)OCC)C(=O)O[C@H]2[C@@H](OC)O[C@H](CO)[C@@H](OC(=O)Nc3ccc4c(c3)OCO4)[C@@H]2OC1=O | 2.08 | 1.2 | 0.528 | 0.485 | -0.114 | 0.254 | -1.25 | 0.403 | -0.115 | -1.93 (inactive) | 0.285 | -6.55 (inactive) | -0.353 (inactive) | 0.484 (inactive) | -1.61 (inactive) | -0.0265 | 0.0342 | 0.687 | 0.126 | 0.903
5 | COC(=O)[C@@]1(Cc2ccc(OC)cc2)[C@H]2c3cc(C(=O)N4CCCC4)n(Cc4cc(F)cc5c4OCOC5)c3C[C@H]2CN1C(=O)c1ccccc1 | -0.642 | 1.2 | 0.993 | -0.18 | 0.0448 | -0.873 | 0.64 | -0.394 | 0.0908 | 0.0222 (inactive) | 0.605 | -2.5 (inactive) | 0.437 (inactive) | 2.68 (inactive) | 66.7 (active) | 0.699 | 0.423 | 0.442 | 0.996 | -0.673
6 | Cc1ccccc1C(O)C1C=CC2C(=O)N(C)C(=O)C2N1N1CCCCC1 (stereo not given) | 1.87 | 1.18 | 0.665 | 0.908 | 0.767 | 0.0201 | 0.0822 | 0.0198 | 0.596 | 0.497 (inactive) | 0.343 | 0.896 (inactive) | 0.46 (inactive) | -0.133 (inactive) | -0.0415 (inactive) | 1.24 | 0.462 | 0.851 | 0.696 | 0.0488
7 | COCCCNC(=O)[C@@]1(CCC(=O)OC(C)(C)C)N=C(c2ccc(OCCCO)cc2)O[C@H]1c1ccccc1CN=[N+]=[N-] | 3.15 | 1.04 | 1.02 | 1.01 | 1.39 | 1.28 | -0.49 | -0.34 | 1.2 | -1.05 (inactive) | 1.01 | -0.0523 (inactive) | 0.0993 (inactive) | -0.538 (inactive) | 0.286 (inactive) | 1.01 | 0.329 | 1.23 | 1.51 | 0.103
8 | COCCOC(=O)N1C(=O)[C@@]2(c3cc(C#CCNC(N)=O)ccc31)[C@H](c1ccc(O)cc1)N1[C@H](c3ccccc3)[C@H](c3ccccc3)OC(=O)[C@H]1[C@@H]2C(=O)NC[C@H](O)c1ccccc1 | -0.49 | 0.802 | -0.133 | 0.793 | 1.34 | 1.19 | -1.05 | 1.13 | 0.69 | 0.0103 (inactive) | 0.545 | 0.123 (inactive) | 0.00448 (inactive) | -0.606 (inactive) | -0.197 (inactive) | -0.0027 | 0.415 | 0.76 | 0.353 | 1.75
9 | C=CCC(OC(C)=O)[C@@H]1[C@@H](N(Cc2cc3ccccc3o2)C(=O)c2ccc(C)cc2)c2cc(OCCCO)ccc2N1C(=O)c1ccc2ccccc2c1 (stereo not given in full) | 0.192 | -0.409 | 0.281 | 0.257 | 0.503 | 0.286 | 1.24 | 0.217 | 0.32 | -1.76 (inactive) | 0.132 | 0.0491 (inactive) | -0.571 (inactive) | 3.93 (inactive) | 0.697 (inactive) | 0.0282 | -0.0963 | -0.353 | -0.0172 | 0.218
